Assay outcomes from PubChem BioAssay.
In the library only some 1.8% were active in any assay of this set; here they are far more common.
HEK293 tox – cytotoxicity in counter-screen for GLP-1R inverse agonists | HEK293 cAMP-luciferase reporter cells, luminescence, 24 h | Potency, µM (titrated, usually from 38.3 µM), hits mostly inhibitors | hit rate 0.13% among 410,000 | AID 624418;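 note: loss of luciferase light is scored as toxicity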
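MLSMR compounds, 24 hr on cells at 37 deg C/5% CO2; luminescence after luciferase reagent (12 min RT). Inhibition counted as the undesired cytotoxic outcome.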
GLP1R ag – activates the human GLP-1 receptor | AID 624172 | hit rate 0.007% among 380,000 | Potency, µM (top dose mostly 45.6 µM), most hits filed as activators | P43220 | HEK293 GLP-1R CRE-luciferase, luminescence, 4-6 h; cells express a hypersensitive GLP-1R form
Target sequence (P43220 whole entry, looked up): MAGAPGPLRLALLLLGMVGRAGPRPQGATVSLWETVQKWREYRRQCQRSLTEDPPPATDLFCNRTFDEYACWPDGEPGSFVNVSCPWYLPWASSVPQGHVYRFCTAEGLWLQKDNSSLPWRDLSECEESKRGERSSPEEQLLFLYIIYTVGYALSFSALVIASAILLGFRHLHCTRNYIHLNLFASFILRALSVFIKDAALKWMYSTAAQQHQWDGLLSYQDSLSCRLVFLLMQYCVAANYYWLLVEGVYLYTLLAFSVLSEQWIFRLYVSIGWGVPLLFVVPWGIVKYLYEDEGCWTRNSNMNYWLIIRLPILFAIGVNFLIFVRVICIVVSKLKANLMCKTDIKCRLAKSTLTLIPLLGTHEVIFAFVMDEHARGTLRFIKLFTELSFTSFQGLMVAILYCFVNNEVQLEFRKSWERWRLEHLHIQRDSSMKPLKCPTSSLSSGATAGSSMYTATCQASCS
GLP-1R inv ag – GLP-1 receptor (human) inverse agonism; HEK293 GLP-1R CRE-luciferase, luminescence, 24 h; GLP-1R form is constitutively active; hit rate 1.6% among 410,000; P43220; Potency, µM (highest dose often 38.3 µM), most hits filed as inhibitors; AID 624417; note: nearly all actives have a fitted effect of over 55% in size
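Inverse agonism was detected as reduced cAMP-driven luciferase luminescence after 24 h compound treatment. The cells were HEK293 clones expressing constitutively active human GLP-1R with the reporter. Reporter-only and GPR119 cell lines served as counterscreen controls.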
PTHR1 agonist – activates the human parathyroid hormone receptor PTHR1. Q03431. HEK293 GP2 PTHR1 cells, GloSensor cAMP luminescence, 1 h. Potency, µM (doses to about 115 µM), actives largely listed as activators. hit rate 0.075% among 410,000. AID 743266; note: nearly all actives have a fitted effect of over 55% in size
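HEK-293-derived GP2 cells expressing PTHR1 and a GloSensor cAMP reporter, 3,000/well, plated overnight, given luciferin plus IBMX (each 0.5 mM as added) for 1 h at 37 °C, then compound for 1 h at 37 °C. Luminescence was read after 15 min at room temperature.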
TSHR antag – antagonists of human thyroid stimulating hormone receptor; P16473; TSHR-expressing cells, TSH-stimulated cAMP HTRF, 2 h; stronger effect = lower value; activity change, negative = inhibition, % at 11.5 µM; hit rate 0.2% among 330,000;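 active = activity change below a set negative limit, meaning inhibition stronger than a set level, cut at about -70% in these data; inconclusive = activity change between two set negative limits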
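Cell-based HTRF cAMP assay; TSHR cells + compound, TSH EC80 (4nM final), 2 h, 37 deg C. Lysis with anti-cAMP cryptate and cAMP-d2, 30 min RT, read 665/620 nm.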
Hits are given with their value; n = inactive; u = inconclusive; x = no result given; [ ] = remark or other dose. Unless noted, calls come from the whole dose curve; as a rule, active = well fitted curve in the direction sought with a large enough effect; inconclusive = small, poorly fitted or top-dose-only effect, or another doubt; inactive = no such curve, though single readings can be large; an effect the other way counts as inactive or inconclusive.

SMILES	HEK293 tox	GLP1R ag	GLP-1R inv ag	PTHR1 agonist	TSHR antag
CN(CC(=O)NCc1ccccc1Cl)S(=O)(=O)c1ccc2c(c1)c(=O)n(C)c(=O)n2C	n	n	n	n	x
COc1cccc(NC(=O)CN2C(=O)CSc3ccc(S(=O)(=O)N4CCOCC4)cc32)c1	n	n	n	n	n
CN1CCN(CCC(=O)N2c3ccccc3Sc3ccc(Cl)cc32)CC1	u	n	u	n	n
NC(=O)c1cc(S(=O)(=O)NCc2ccc(F)cc2)cs1	n	n	n	n	-132
Cc1cc(Nc2ccccc2C(=O)O)ccc1Cl	x	n	x	x	x
COC(=O)c1ccc(C2c3[nH]c4ccccc4c3C[C@H]3C(=O)N(C4CCN(Cc5ccccc5)CC4)CC(=O)N23)cc1 (some centres undefined)	n	n	10µM	u	n
CSCSC1=C(C#N)C(c2ccccc2Cl)C(C(C)=O)=C(C)N1 (centres undefined)	n	n	n	u	-80
CN(c1ccccc1)S(=O)(=O)c1ccc(NC(=O)c2nc(S(C)(=O)=O)ncc2Cl)cc1	u	n	u	n	-95
Cc1ccccc1NC(=O)c1ccc(-c2ccc(Cl)cc2Cl)o1	n	n	u	n	n
CC(C)Oc1ccc(CNC(=O)c2ccc(CN3CC(=O)N4CCCCC4C3=O)cc2)cc1 (centres undefined)	n	x	n	n	x
O=C(N/C(=C\c1ccccc1)C(=O)N1CCCCC1)c1ccc(Br)o1	n	n	10µM	n	n
COc1cccc(CN(Cc2ccco2)C(c2ccc(F)cc2)c2nnnn2C(C)(C)C)c1 (centres undefined)	n	n	10µM	n	n
CCOC(=O)C1(N(CC)CC)Sc2cc(C)ccc2NC1=O (centres undefined)	u	n	6.3µM	n	n
COCc1c(C(=O)N2CCN(Cc3c(F)cccc3Cl)CC2)oc2ccccc12	n	n	10µM	n	n
Cc1ccccc1Cn1nc(C)c(NC(=O)c2cc(CC(C)C)on2)c1C	n	n	u	n	n
Cc1onc(-c2ccccc2Cl)c1C(=O)NCc1nc(-c2ccc(C(F)(F)F)cc2)no1	n	n	10µM	n	n
O=C(N/N=C/c1cc([N+](=O)[O-])ccc1O)c1ccc2c(c1)OCCO2	3.55µM	n	u	n	n
O=C(NCc1ccc(Cl)cc1)C1=Cc2cc(Cl)ccc2OC1	n	n	n	n	n
CCC1=Nc2cc(C(=O)NCc3ccc(C)cc3)ccc2Sc2ccc(C)cc21	n	x	7.1µM	n	x
COC(=O)C1C2CC3c4[nH]c5cc(OC)ccc5c4CCN3CC2CC(OC)C1OC (centres undefined)	x	n	x	x	x
CCCN1C(C(=O)c2ccccc2)=C(OC(=O)c2ccc(C)cc2)c2ccccc2S1(=O)=O	n	x	u	n	x
O=C(C[C@H]1C(=O)N(CCc2ccccc2)C[C@@H]1Cc1ccccc1)Nc1ccc(Br)cc1	n	n	7.94µM	n	x
CN(C)CCOC1c2ccccc2C=Cc2ccccc21	n	n	u	n	x
CN1CCN(C(=O)c2ccc(CS(=O)Cc3ccc(Cl)cc3)o2)CC1 (centres undefined)	n	n	n	n	n
Fc1ccc(COc2ccc(Br)cc2CNCc2ccncc2)cc1	n	n	u	n	n
SMILES	HEK293 tox	GLP1R ag	GLP-1R inv ag	PTHR1 agonist	TSHR antag
O=S(=O)(O)c1cccc2c(N=Nc3ccc(O)c4ncccc34)cccc12	11.2µM	n	n	n	n
CCCCNc1ccc(C(=O)OCCN(CC)CC)cc1	x	n	x	x	x
Clc1cccc(N2CCN(c3ncnc4c3nc3n4CCCCC3)CC2)c1	n	n	n	n	x
CCCCc1nnc(NC(=O)CCc2ccccc2)s1	n	n	n	n	n
COc1ccc(C(=O)Nc2ccc(OCC(F)(F)C(F)F)c(C(F)(F)F)c2)cc1OC	n	n	4µM	n	n
O=C(CN1CCN(S(=O)(=O)c2ccccc2)CC1)Nc1cccc(C(F)(F)F)c1	n	n	4.5µM	n	n
OC(CNc1ccnc2cc(Cl)ccc12)CNC1CCCCC1 (centres undefined)	5.01µM	n	u	n	x
CN(C(=S)Oc1ccc(C(=O)Nc2ccccc2)cc1)c1ccccc1	n	n	8.9µM	n	n
CN1[C@@H]2CCC[C@@H]1CC(NC(=O)c1nn(C)c3ccccc13)C2 (some centres undefined)	x	n	x	x	x
CS(=O)(=O)c1ccc([C@@H](O)[C@@H](COC(=O)CN)NC(=O)C(Cl)Cl)cc1	x	n	x	x	x
COc1ccc(C(CNC(=O)c2oc3c(Cl)cccc3c2C)N2CCCC2)cc1 (centres undefined)	u	n	10µM	n	n
Cc1ccc(Cl)cc1N1CCN(C(=O)c2ccc3c(c2)N(Cc2ccc(F)cc2)CCS3)CC1	n	x	u	n	x
CCNC1CCC(Nc2ccnc3cc(Cl)ccc23)CC1 (centres undefined)	u	n	u	n	x
C=CCc1ccc(O)c(-c2cc(CC=C)ccc2O)c1	n	n	11µM	n	n
O=C(CN(Cc1ccc(Cl)c(Cl)c1)S(=O)(=O)c1ccccc1)N/N=C\c1ccc2c(c1)OCO2	n	n	2.2µM	n	n
NC(=S)NN=C1c2cc(OCCN3CCOCC3)ccc2-c2ccc(OCCN3CCOCC3)cc21	1.41µM	n	7.94µM	n	n
Cc1cc(N2CCN(C)CC2)nc2ccc(NC(=S)NCCCN3CCc4ccccc4C3)cc12	4.47µM	n	u	n	n
CC(=O)Nc1ccc(NC(=O)C2Cc3ccccc3N2C(=O)c2ccccc2)cc1 (centres undefined)	n	x	n	n	x
CCN1CCN(C(=O)/C=C/c2ccc(C)o2)CC1	n	n	n	n	n
Cc1cc(C)cc(NC(=O)CCS(=O)(=O)c2cccc3nsnc23)c1	n	n	n	n	x
Cc1ccc(C)c(NC(=O)CCCN2C(=O)COc3ccc(C)cc32)c1	n	x	n	n	x
S=C(NCc1cccs1)Nc1cc(Cl)cc(Cl)c1	u	n	8.9µM	n	n
CC(C)OCCCNC(=O)Nc1cccc2ccccc12	n	n	n	n	n
Cc1cc(C)cc(C(=O)NC(CC(N)=O)c2ccc(NCCN3CCOCC3)c([N+](=O)[O-])c2)c1 (centres undefined)	n	n	n	n	n
O=C(Nc1ccccc1C(F)(F)F)C1CCN(S(=O)(=O)Cc2ccccc2)CC1	n	x	n	n	x
CCN(CC)CCNC(=O)c1cc2c(=O)n(C)c3cc(Cl)ccc3c2s1	n	n	n	n	x
O=C(NCc1ccccc1)C(=O)Nc1cccc(C(=O)O)c1	n	n	4.5µM	n	n
COc1ccccc1CNC(=O)Cn1c(-c2cccs2)cc2cc(F)ccc21	n	x	n	50µM	x
CCCC(CC)Sc1nc2c([nH]1)c(=S)n(C)c(=O)n2C (centres undefined)	0.89µM	n	u	n	x
